USP30 block = inhibitors of human USP30 deubiquitinase; inhibition, % at 25 µM; Q70CQ3; AID 1645860; purified USP30, Ub-rhodamine cleavage fluorescence; hit rate 5.3% among 47,000
Target sequence (Q70CQ3 whole entry, looked up): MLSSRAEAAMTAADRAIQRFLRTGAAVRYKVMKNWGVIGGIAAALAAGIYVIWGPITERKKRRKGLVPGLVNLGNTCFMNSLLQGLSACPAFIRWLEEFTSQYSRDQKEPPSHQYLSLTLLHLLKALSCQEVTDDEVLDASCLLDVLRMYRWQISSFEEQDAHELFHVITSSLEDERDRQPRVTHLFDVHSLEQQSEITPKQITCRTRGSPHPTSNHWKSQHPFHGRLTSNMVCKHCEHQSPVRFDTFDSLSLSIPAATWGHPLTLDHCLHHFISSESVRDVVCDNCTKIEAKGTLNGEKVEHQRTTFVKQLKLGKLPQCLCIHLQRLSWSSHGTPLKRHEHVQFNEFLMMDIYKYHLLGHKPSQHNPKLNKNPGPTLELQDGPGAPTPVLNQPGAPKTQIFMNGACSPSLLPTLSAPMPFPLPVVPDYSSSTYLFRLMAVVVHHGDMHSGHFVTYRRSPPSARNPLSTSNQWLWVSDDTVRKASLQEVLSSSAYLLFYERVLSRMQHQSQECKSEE
USP17 inh = human USP17-like deubiquitinase inhibition; AID 1645855; A8MUK1; inhibition, % at 50 µM; purified USP17, Ub-rhodamine cleavage fluorescence, 3 h; hit rate 6.5% among 47,000
* marks the source's active call; other numbers are inactive results; i = inactive; . = not tested or not shown. Rows were chosen to be rich in hits. Some 9.6% of all compounds tested hit in one or more screens of this group. No stated cut-off is given here; in the data, active means inhibition above about 30%; inactive means the rest.

SMILES	USP30 block	USP17 inh
Cn1c(=O)c2c(nc(CN3CCOCC3)n2CCc2ccccc2)n(C)c1=O	32*	3
COc1ccc(NC(=O)[C@@H]2CCCN2C2=NS(=O)(=O)c3ccccc32)cn1	i	-126
O=C(Nc1ccnn1CCc1ccccc1)c1cnn2cccnc12	-25	-1
C=CC(C)(C)c1[nH]c2ccccc2c1/C=c1/[nH]c(=O)c2n(c1=O)CCC=2	-6	-19
Cc1nn(-c2cc(N3CCOCC3)ncn2)c(C)c1CCC(=O)Nc1ccc(C(C)C)cc1	-7	65*
O=C(CSc1n[nH]c2nc3ccccc3n12)Nc1ccc2[nH]c(=O)[nH]c2c1	-22	-3
Cc1cc(C(=O)N[C@H]2[C@H](O)[C@H](O)C[C@@H]2c2ccc(C(F)(F)F)nc2)no1	10	26
COc1ccc2[nH]c3c(c2c1)CCN1C(=O)N(c2ccccc2C(=O)NCCc2ccccc2)C(=O)[C@]31C	-21	11
Cc1nc(NCc2ccccc2F)ncc1C(=O)NCc1ccccc1	24	46*
O=C(Nc1ccccc1)N1CCC2(CN(Cc3cccc(Cl)c3)C2)C1	13	2
O=S(=O)(c1cc(-c2nnc(C3CCCC3)o2)co1)N1CCCCC1	-44	-14
N#Cc1c(-c2ccc(Cl)cc2)cc(-c2cccs2)nc1N	-8	38*
CN(C)C(=O)N1Cc2ccccc2C2(CCNCC2)C1	31*	22
C[C@]12C(=O)N(Cc3ccco3)CC(=O)N1CC(c1ccc(Br)cc1)c1c2[nH]c2ccccc12 (stereo partly drawn)	-53	34*
Cc1ccc(C2CC(=O)c3cnc(NC(=O)C4CC4)nc3C2)cc1 (stereo not drawn)	0	-12
O=C(Nc1ccccc1-c1nc(-c2ccccn2)no1)c1cc(Cl)ccc1Cl	60*	56*
O=S(=O)(c1cc(F)cc(F)c1)N1CCc2nc3ccccc3n2CC1	-8	2
O=C(/C=C/c1ccc2c(c1)OCO2)Nc1nc2c(s1)COCC2	23	65*
Cc1noc([C@@H]2C[C@H](NC(=O)c3ccc(F)cc3)CN2C)n1	15	20
COc1ccc(NCc2cc(=O)[nH]c3ccccc23)cc1	37*	15
COc1ccc(-c2nnc(NC(=O)c3cccc(SC)c3)o2)cc1	15	-45
COc1cc2c(cc1OC)C(COc1ccc(F)cc1)N(C(=O)c1cccc3ccccc13)CC2 (stereo not drawn)	-2	5
CC(C)C(=O)Nc1ccc(-n2cnc(C(=O)NC3CCCCC3)c2)nc1	10	-1
COc1ccc2cc1Oc1cc(ccc1OC)C(O)C13SSC4(C(=O)N1C)C(O)C1=COC=CC(OC2=O)C1N4C3=O (stereo not drawn)	73*	-32
CCOC(=O)C1=C(CN2CCC(C(=O)OCC)CC2)NC(=O)NC1c1ccc(F)cc1 (stereo not drawn)	8	2
SMILES	USP30 block	USP17 inh
CC(C)CNc1nc2c(cc1C(=O)NCC1CC1)CCNCC2	45*	0
N#Cc1c(Cl)cccc1Oc1ccc(S(=O)(=O)N2CCC(O)CC2)cc1	18	66*
O=C(CN1C(=O)CCOc2ccccc21)N1CCN(c2cccc(C(F)(F)F)c2)CC1	-3	-15
Cc1c(Cc2ccccc2)sc(NC(=O)c2ccc(Cl)cc2)c1C(N)=O	-33	33*
COc1cccc2c1OC(C)(C)[C@H]1CC3(CCN(C(=O)c4cncc(O)c4)CC3)CO[C@H]21	-1	1
COc1ccc(NC(=O)Cn2cc(C(=O)c3ccccc3)c(=O)c3cc4c(cc32)OCCO4)cc1OC	-20	23
O=C(O)c1cnc2ccccc2c1Nc1ccc(N2CCOCC2)cc1	-8	-7
COc1ccc(CC(=O)Nc2ccc3nc(N4CCOCC4)cc(C)c3c2)cc1	38*	53*
O=C(CSc1n[nH]c(-c2cc(Br)ccc2O)n1)NCCc1ccccc1	11	38*
Cc1nnc2ccc(-c3noc(-c4cccc5[nH]ccc45)n3)cn12	-36	14
O=S1(=O)CCN(CC2CCCO2)c2c(F)nc(N3CCOCC3)c(F)c21 (stereo not drawn)	-5	3
Cc1ccccc1NC(=O)Cn1cncc(-c2nc(-c3ccccc3)cs2)c1=O	-154	60*
Cc1csc2nc(COC(=O)c3cccc(NC(=O)C(C)(C)C)c3)cc(=O)n12	-20	1
Cc1cccc(S(=O)(=O)Nc2cc(N3CCCS3(=O)=O)ccc2C)c1	-13	0
CS(=O)(=O)c1ccccc1CN1CCC(N(CC2CC2)S(=O)(=O)c2cccc3cccnc23)CC1	-65	-9
O=S(=O)(c1ccccc1)c1cnn2c(-c3ccco3)ccnc12	.	-14
COc1ccc(N=c2oc3ccccc3cc2C(=O)Nc2ccncc2)cc1OC	16	10
COc1ccc(CC(=O)Nc2cc(F)c3nc(N4CCOCC4)ccc3c2)cc1	-18	-4
CCCc1nnc([C@H]2CCN(Cc3cnc4ccccc4c3)C2)o1	-17	0
CCCCCCCCCCCCCCCCCC(=O)N[C@@H]1C[C@@H](O)[C@@H](O)NC(=O)[C@@H]2[C@@H](O)[C@@H](C)CN2C(=O)[C@H]([C@@H](C)O)NC(=O)[C@H]([C@H](O)[C@@H](O)c2ccc(O)cc2)NC(=O)[C@@H]2C[C@@H](O)CN2C(=O)[C@H]([C@@H](C)O)NC1=O	49*	20
COc1c(O)cc(C2Oc3cc(O)cc(O)c3CC2O)cc1O (stereo not drawn)	-6	-18
O=C(NCc1ccc2c(c1)OCO2)c1cc2c(s1)CCC2	30	48*
O=C(NCCCS(=O)(=O)N1CCN(c2ncccn2)CC1)c1c(F)cccc1Cl	4	0
COCC(=O)Nc1cccn2nc(C3CCC3)nc12	-4	1
CS(=O)(=O)N(Cc1ccco1)Cc1cc2ccccc2[nH]c1=O	-3	-13
SMILES	USP30 block	USP17 inh
Cc1ccc(N2CC(C(=O)Nc3cccc(-c4noc(C)n4)c3)CC2=O)cc1 (stereo not drawn)	5	11
CCCCCCCCC/C=C/C(=O)CCc1c(O)c(C=O)c2c(c1O)C(=O)OC2O (stereo not drawn)	-9	75*
CSCC[C@H](NC(=O)OC(C)(C)C)C(=O)N1CCC(C(=O)N[C@H](C)C(=O)Nc2ccc(C(C)C)cc2)CC1	-24	-1
Cn1nc(CN2CCCCC2)c2c1CN(C(=O)Nc1ccccc1F)C2	2	-4
COC(=O)c1ccc(NC(=O)c2cc(C3CC3)n3nccc3n2)cc1	-16	-8
COc1ccc(-c2cc3nc(NCCc4ccc(S(N)(=O)=O)cc4)ccn3n2)cc1	10	41*
CCc1nc(SCC(=O)Nc2ccc(Cl)cc2Cl)c2oc3ccccc3c2n1	-45	3
Cc1cc(C)n2cnc(C#N)c2n1	7	3
CCCc1nc(SCC(=O)Nc2ccccc2)c2c(=O)n(C)c(=O)n(C)c2n1	31*	24
Cc1nc(-c2ccc3c(c2)CCN3C(=O)c2ccccn2)no1	14	10
O=c1c2cc([N+](=O)[O-])ccc2nc(CN2CCN(c3ncccn3)CC2)n1-c1ccccc1F	32*	-7
C=C(C)[C@@H]1CC[C@]2(C)[C@H](CC[C@@H]3[C@@H](C(C)(O)CCC=C(C)C)CC[C@]32C)[C@@]1(C)CCC(=O)O (stereo partly drawn)	93*	99*
CCc1ccc(C2CN3C(=O)CN(Cc4ccco4)C(=O)[C@]3(C)c3[nH]c4ccccc4c32)cc1 (stereo partly drawn)	-74	-15
O=C(c1noc2ccc(S(=O)(=O)Nc3cccc(F)c3)cc12)N1CCOCC1	-7	-14
O=C(Cn1c(=O)n(-c2ccc(F)cc2)c2ncccc21)NCc1ccccc1	9	18
Cc1ccc(CNC(=O)Cn2c(=O)n(-c3ccccc3)c3ncccc32)cc1	-7	51*
COc1ccccc1OCCSc1nnc(-c2ccc3c(c2)OCCCO3)n1C	18	9

Assay outcomes: PubChem BioAssay, Buhrlage Lab, Dana-Farber Cancer Institute and Novartis Institutes for BioMedical Research (Cambridge, Mass)
